FLuc inh = inhibitors of firefly luciferase | purified firefly luciferase, luminescence, 8 min | Potency, µM (top dose mostly 57.1 µM), actives largely listed as inhibitors | 72,000 tested, 2.2% active | AID 411; also: nearly all actives have a fitted effect of over 40% in size
Target sequence (P08659 whole entry, looked up): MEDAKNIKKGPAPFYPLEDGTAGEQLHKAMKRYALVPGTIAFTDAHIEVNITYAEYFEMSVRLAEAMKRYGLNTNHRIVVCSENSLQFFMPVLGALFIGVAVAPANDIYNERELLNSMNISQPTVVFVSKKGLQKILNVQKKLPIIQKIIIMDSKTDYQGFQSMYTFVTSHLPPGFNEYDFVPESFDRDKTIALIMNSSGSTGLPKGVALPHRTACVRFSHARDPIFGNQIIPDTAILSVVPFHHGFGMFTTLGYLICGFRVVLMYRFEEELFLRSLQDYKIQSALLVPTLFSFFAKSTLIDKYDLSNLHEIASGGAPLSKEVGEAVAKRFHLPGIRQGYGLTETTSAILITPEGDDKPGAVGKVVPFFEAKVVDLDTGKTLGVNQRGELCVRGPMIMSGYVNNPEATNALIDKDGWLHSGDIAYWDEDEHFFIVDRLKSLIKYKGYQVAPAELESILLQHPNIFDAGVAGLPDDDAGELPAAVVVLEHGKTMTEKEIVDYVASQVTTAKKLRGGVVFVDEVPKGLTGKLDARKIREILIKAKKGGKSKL
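Luminescence read-out after 8 min at room temperature; enzyme reaction used luciferin plus 10 uM ATP (linear range) in imidazole buffer pH 7.2 with KCl, MgCl2, Tween 20 and BSA. Each sample was run as a titration.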
Epigenetic mod = epigenetic modulators derepressing GFP locus in mouse cells | Potency, µM (highest dose often 46.1 µM) | 68,000 tested, 0.09% active | AID 597 | mouse C127i GFP locus derepression, cytometry, 30 h
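Derepression screen: silenced CMV-GFP reporter in murine C127i cells, 30 h compound incubation at 37 C, washed cells imaged by laser-scanning cytometer to enumerate GFP-expressing objects of 20 to 120 um.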
PK Bst = modulators of Bacillus stearothermophilus pyruvate kinase | AID 361 | purified pyruvate kinase, luminescence ATP production; ribose 5-phosphate activator present at AC10 | Potency, µM | 51,000 tested, 1.2% active; in the data active = potency below about 11 µM; inconclusive = mostly about 12 µM to 25 µM;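 the screen sought inhibitors and activators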
HBB splice mod = hemoglobin beta splicing modulation. Potency, µM (series often up to 46.1 µM), actives largely listed as activators. HBB splicing reporter cell assay, activation; EGFP reporter with mutant IVS2-654 intron; response scale: normalised to 500 nM splice-correcting PNA. 65,000 tested, 0.06% active
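HeLa cells stably expressing EGFP interrupted by mutant beta-globin intron 2 (IVS2-654), 500/well in 2% FCS. Treated with compound for 2 days at 37C. Splicing correction scored as total well GFP intensity (488 nm excitation, 500-520 nm emission); 500 nM antisense PNA served as control.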
Numbers stand for hits; ! = not active in a repeat; [ ] = dose if it differs, or a comment. Sampled rows, rich in hits. Any-hit rate of the full collection: about 2.6%. Unless noted, calls follow the shape of the dose curve; as a rule, active = well fitted curve in the direction sought with a large enough effect; inconclusive = small, poorly fitted or top-dose-only effect, or another doubt; inactive = no such curve, though single readings can be large; an effect the other way counts as inactive or inconclusive.

Screening Cc1ccc2nc3c(cc2c1)c(NC(=O)c1cccnc1)nn3C returned FLuc inh 12.6µM, Epigenetic mod inactive, PK Bst inactive and HBB splice mod inactive.
`COc1ccc(-c2nnc(SC(C)C(=O)Nc3ccc4c(c3)OCCO4)o2)cc1` (stereo unspecified) gave FLuc inh 20µM, Epigenetic mod inactive and HBB splice mod inactive.
N=C(N)S[C@H]1c2ccccc2-c2cc([N+](=O)[O-])ccc21 was read as FLuc inh inactive[11.4 µM], Epigenetic mod inactive[9.22 µM] and HBB splice mod inactive[9.22 µM].
`CC(C)(C)n1cnc2cc(NS(=O)(=O)c3ccc(Br)cc3)ccc21` gave FLuc inh inactive, Epigenetic mod inactive and PK Bst 2.47.
Screening O=C(Nc1ccc2oc(-c3ccccc3)nc2c1)c1cccnc1 returned FLuc inh inactive and Epigenetic mod inactive.
`CC(=O)Nc1cccc(NC(=O)Nc2ccc(C(C)=O)cc2)c1` gave FLuc inh 12.6µM, Epigenetic mod inactive, PK Bst inactive and HBB splice mod inactive.
CC(=O)c1ccc(OC2C=CC(C#Cc3ccc(Br)cc3)OC2CO)cc1 (stereo unspecified) was read as HBB splice mod inactive[9.22 µM].
`CC1CCN(c2nncc3ccccc23)CC1` gave FLuc inh inactive, Epigenetic mod inactive, PK Bst inactive and HBB splice mod inactive.
`Cc1cc(C)cc(C(=O)N(C)[C@H](Cc2ccc(-c3ccccc3)cc2)C(=O)N[C@@H](Cc2c[nH]c3ccccc23)C(=O)O)c1` gave FLuc inh inactive and Epigenetic mod inactive.
For COC(=O)[C@@H]1C[C@H]1[C@@H](NC(=O)c1ccccc1)c1ccccc1 the results were HBB splice mod inactive.
For COC(=O)CC(=O)CSc1nc2c(cc1C#N)CCCCC2 the results were FLuc inh 12.6µM, Epigenetic mod inactive, PK Bst inactive and HBB splice mod inactive.
COc1ccc(-c2cc3nc4n(c(=O)c3s2)CCC4)cc1 was read as FLuc inh 2.51µM, Epigenetic mod inactive, PK Bst 3.85 and HBB splice mod inactive.
For CCOC(=O)c1c(C)[nH]c(C(=O)CSc2ccccc2)c1C the results were FLuc inh 3.98µM, Epigenetic mod inactive, PK Bst inactive and HBB splice mod inactive.
Screening CSc1cccc(NC(=O)COc2ccccc2)c1 returned FLuc inh inactive, Epigenetic mod inactive, PK Bst inactive and HBB splice mod inactive.
Screening CC(=O)c1cccc(NC(=O)Nc2ccc(C(=O)N3CCCC3)cc2)c1 returned FLuc inh 2.51µM, Epigenetic mod inactive and HBB splice mod inactive.
For COc1cccc(OC)c1C(=O)Nc1ccc2c(c1)OCCO2 the results were FLuc inh inactive, Epigenetic mod inactive and HBB splice mod inactive.
Screening COc1ccc(NC(=O)c2ccccc2NS(C)(=O)=O)cc1OC returned FLuc inh inconclusive, Epigenetic mod inactive, PK Bst inactive and HBB splice mod inactive.
For CC(=O)Nc1cccc(C)c1 the results were HBB splice mod inactive.
CN1CCN(c2ccc(NC(=O)c3ccc4c(c3)OCO4)cc2)CC1 was read as FLuc inh 25.1µM and Epigenetic mod inactive.
For c1ccc(Cn2nnc3c(N4CCCC4)ncnc32)cc1 the results were FLuc inh inactive, Epigenetic mod inactive and PK Bst inactive.
Screening CC(C)(N=NC(C)(C)C1=NCCN1)C1=NCCN1 returned FLuc inh inactive[11.4 µM], Epigenetic mod inactive[9.22 µM] and HBB splice mod inactive[9.22 µM].
For CCOC(=O)C1CCN(c2c(NCc3ccc(C(=O)O)cc3)c(=O)c2=O)CC1 the results were FLuc inh inactive and HBB splice mod inactive.
Screening Cc1c(C(=O)OCCOc2ccccc2)[nH]c2c1C(=O)CCC2 returned FLuc inh 10µM, Epigenetic mod inactive, PK Bst inconclusive and HBB splice mod inactive.
Screening Cc1ccc(N2C(=O)c3ccccc3C2O)nc1 (stereo unspecified) returned FLuc inh 6.31µM and HBB splice mod inactive.
`c1ccc(-n2nnc3c(N4CCOCC4)ncnc32)cc1` gave FLuc inh 5.01µM, Epigenetic mod inactive, PK Bst 9.21 and HBB splice mod inactive.
C=C1CC[C@H](O)C/C1=C/C=C1\CCC[C@]2(C)[C@H]1CC[C@H]2[C@@H](C)CCCC(C)C was read as FLuc inh inactive, Epigenetic mod inactive and HBB splice mod inactive.
Screening Cc1ccc(OCc2nc(-c3ccccc3)no2)c(C)c1 returned FLuc inh 15.8µM, Epigenetic mod inactive and HBB splice mod inactive.
`CCc1ccc2oc(-c3cccc(NC(=O)c4cccnc4)c3)nc2c1` gave FLuc inh 5.01µM, Epigenetic mod inactive and PK Bst 4.06.
Screening COc1ccc(OC)c2sc(N3CCN(c4ccccc4)CC3)nc12 returned FLuc inh 25.1µM, Epigenetic mod inactive, PK Bst inconclusive and HBB splice mod inactive.
`CCCCC(=O)Nc1cc2nn(-c3ccc(OC)cc3)nc2cc1C` gave FLuc inh inactive, Epigenetic mod inactive and PK Bst inactive.
`Cc1ccc(O)c(N=Nc2ccccc2)n1` gave FLuc inh 12.6µM!, Epigenetic mod inactive and HBB splice mod inactive.
`N#CC1(O)CCCCC1` gave HBB splice mod inactive.
COc1ccc(Nc2cc(C(=O)NCCCN3CCN(C)CC3)c3ccccc3n2)cc1OC was read as FLuc inh 25.1µM, Epigenetic mod inactive, PK Bst inactive and HBB splice mod inactive.
COc1ccc(C(=O)Nc2cccc(C(=O)N3CCCC3)c2)cc1 was read as FLuc inh inactive, Epigenetic mod inactive, PK Bst inactive and HBB splice mod inactive.
`CN(Cc1ccco1)c1ncnc2ccc(-c3cccc(C#N)c3)cc12` gave FLuc inh inactive[2.29 µM], Epigenetic mod inactive[9.22 µM] and HBB splice mod inactive.
For O=C(O)CCCC[C@@H]1SC[C@H]2NC(=O)N[C@H]12 the results were FLuc inh inactive[11.4 µM] and Epigenetic mod inactive[9.22 µM].
COc1cccc(NC(=O)c2oc3ccccc3c2NC(=O)c2ccc3c(c2)OCO3)c1 was read as FLuc inh 3.98µM, Epigenetic mod inactive, PK Bst inactive and HBB splice mod inactive.
COc1ccc(-c2noc(CCC(=O)NCc3cccnc3)n2)cc1OC was read as FLuc inh inactive, Epigenetic mod inactive, PK Bst inactive and HBB splice mod inactive[0.369 µM].
`Cc1cc(C)c(C)c(OCc2nc(-c3cccnc3)no2)c1` gave FLuc inh inactive, Epigenetic mod inactive, PK Bst inactive and HBB splice mod inactive.
`CCC(=O)Nc1cc2nn(-c3ccc(OC)cc3)nc2cc1C` gave FLuc inh 1.26µM, Epigenetic mod inactive and PK Bst 3.44.
Screening c1ccc(-c2nn3c(-c4ccncc4)nnc3s2)nc1 returned FLuc inh inactive, Epigenetic mod inactive and HBB splice mod inactive[1.84 µM].
For O=C(Nc1ccc(F)cc1)N(Cc1ccco1)Cc1cc2cc3c(cc2[nH]c1=O)OCO3 the results were FLuc inh inactive, Epigenetic mod inactive and PK Bst 3.81.
`CC(C)OC(=O)CSc1nnc(-c2ccc(O)cc2)n1Cc1ccccc1` gave FLuc inh 25.1µM, Epigenetic mod inactive and HBB splice mod inactive.

Bioassay records from PubChem BioAssay.
